# Data as given in PubChem BioAssay (NCI).
# Where “and” joins values, the source holds several entries; their conditions need not be identical. Equal values may be shown once. Compounds without any hit were thinned out: in the full panel of roughly 83,000, 20% have a hit.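 Each cell line was grown in a 96-well plate and treated with one concentration of compound for 48 hours. Values below 10 were considered active.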 Values without a mark were called inactive. Calls of active or inactive are those of the source.
# Test system: MDA-MB-468 breast
# Test: NCI-60 one-dose screen, 48 h (100 = growth as untreated, 0 = no growth, -100 = all killed)
# Details: 10 µM unless noted
row,SMILES,growth
1,Nc1c(-c2nc3ccc(Br)cc3c(=O)[nH]2)nnn1-c1ccccc1,65.6%
2,CCCc1cccc(CCC)c1O,118%
3,CC1C(c2ccccc2)OCCN1C(=S)Nc1ccc(S(=O)(=O)N2CCCCC2)cc1 (stereo not given),80.4%
4,COc1cccc(-c2nn(-c3ccccc3)cc2-c2ccnc(N3CCN(C(=O)Nc4ccc(F)cc4)CC3)c2)c1,51.6%
5,CCC(=O)Oc1ccc2c(c1)CC[C@@H]1[C@@H]2CC[C@]2(C)C[C@H](OC(=O)CC)C[C@@H]12,47.9%
6,O=C(Nc1nc(-c2ccccc2Cl)cs1)c1cc(-c2ccccc2)nc2ccc(Cl)cc12,90.9%
7,O=C1COCCN1c1ccc(Nc2nc(Cl)nc(N3CCOCC3)n2)cc1,87.2%
8,COc1ccc(N2CCN(C(=O)CSc3ccc(-c4nc5cc(C)c(C)cc5[nH]4)cn3)CC2)cc1,49.5%
9,Oc1c(Cl)cc(Cl)c2ccc(Cn3cc(-c4cccc(C(F)(F)F)c4)nn3)nc12,56.4%
10,Cc1ccc(N2CCN(C3=C(Cl)C(=O)c4ncccc4C3=O)CC2)cc1,-63.9% (active)
11,CCN(CC)CCN(CCN(CC)CC)c1ccccc1,92%
12,Clc1ccc(-c2cn3cc(Cc4ccc(Cl)c(Cl)c4)sc3n2)cc1,80.5%
13,COc1ccc2c(c1)[nH]c(=O)c1c3cc(OC)ccc3cn21,5.66% (active)
14,Clc1ccc(N2N=C(c3cccc(Nc4ccncc4)c3)CC2c2ccc(Br)cc2)cc1 (stereo not given),-27.1% (active)
15,O=C1CCC(C(=O)N/N=C/c2cc(F)ccc2F)N1 (stereo not given),111%
16,N=C(N)c1ccc(-c2ccc(-c3ccc(Cl)cc3Cl)o2)cc1,-84.4% (active)
17,O=C1/C(=C/c2ccc(F)c(F)c2)CN(C(=O)C(Cl)Cl)C/C1=C\c1ccc(F)c(F)c1,-58.2% (active)
18,CCN(C(=O)c1ccc2c3c(cccc13)C=C2)c1ccccc1,84.3%
19,O=C1C=C(SCCO)C(=O)c2ccccc21,-42.6% (active)
20,C=C(C)[C@@H]1CC[C@]2(C(=O)NCCCN(CCC#N)CCC#N)CC[C@]3(C)[C@H](CC[C@@H]4[C@@]5(C)CCC(=O)C(C)(C)[C@@H]5CC[C@]43C)[C@@H]12,116% and 90.6%

row,SMILES,growth
1,C[C@]12CC[C@@H]3c4ccc(O)c(N)c4CC[C@H]3[C@@H]1CC[C@@H]2O,59.8%
2,CCN(CC)CCCN1C(=O)c2c(c(C)c3c(oc4cc(O)ccc43)c2C)C1=O,102%
3,Nc1ncc(-c2ccc3ncnc(N4CCc5ccc(Cl)cc54)c3c2)cn1,-38% (active)
4,COC(C(=O)[C@@H](O)[C@@H](C)O)[C@@H]1Cc2cc3cc(O[C@H]4C[C@@H](O[C@H]5C[C@@H](O)[C@H](O)C(C)O5)[C@H](O)C(C)O4)cc(O)c3c(O)c2C(=O)[C@H]1O[C@H]1C[C@@H](O[C@H]2C[C@@H](O[C@H]3C[C@@H](OC)[C@H](O)C(C)O3)[C@@H](O)C(C)O2)[C@H](O)C(C)O1 (stereo not given in full),59.3%
5,Cc1cc2cn3c4ccc(O)cc4nc(N)c3c2cc1C,-9.7% (active)
6,COc1ccc(C2=NN(C=O)C(c3ccc(Oc4nc5c(c(=O)n(C)c(=O)n5C)n4C)c(OC)c3)C2)cc1 (stereo not given),73.6%
7,COc1ccc(/C=N/C2=C(C#N)C(c3cccc(Cl)c3)c3c(ccc4ccccc34)O2)cc1 (stereo not given),3.32% (active)
8,O=c1oc2cc(OS(=O)(=O)c3ccccc3)ccc2c2c1CCCCC2,44.3%
9,CC(=O)Nc1ccc2oc(=O)ccc2c1,83%
10,O=c1[nH]nc(-c2ccccc2)c2c(-c3ccccc3)onc12,1.46% (active)
11,C=C[C@H]1C[C@@H]2C[C@@H]3[C@H]4C/C=C\C(=O)NCCCC5NC(=O)C(=C(O)/C=C/[C@@H]4CC(=O)[C@H]3[C@@H]2[C@H]1C)C5=O (stereo not given in full),-29.9% (active)
12,O=C(Nc1ccc(F)cc1)c1ccc(C(=O)Nc2ccc(F)cc2)cc1,99.7%
13,CSc1nc(N)c(N)c(N)n1,114%
14,CN(C)CCCn1c2c(c3ccc(N4CCNCC4)cc3c1=O)C(=O)c1ccccc1-2,-17.2% (active)
15,CCCOC(=O)C1(O)CCCC1,97.1%
16,O=C1/C(=C/c2ccc(Cl)c(Cl)c2)CN(C(=O)C(Cl)Cl)C/C1=C\c1ccc(Cl)c(Cl)c1,-52.5% (active)
17,O=C(C(=O)N1CCCC1)c1cn(CCCn2cc(C(=O)C(=O)N3CCCC3)c3cc(Br)ccc32)c2ccc(Br)cc12,70.4%
18,CCCNc1nc(SC)nc(-c2cccc(N)c2)c1C#N,114%
19,CC1(C)CNC(=O)N1,98.2%
20,CCOC(=O)c1c(Nc2ccccc2)nn2c(N)c(C#N)c(-c3ccccc3)nc12,62.4%
